Results on 18 compounds are retold here after PubChem BioAssay (EPA / NIEHS).

Inconclusive results are not listed. Activity calls are given as the source filed them. The calls were made as follows: active = hit-call score of the fitted dose curve at least 0.9, where 1 is the maximum; inconclusive = response in the unintended direction; inactive = score below 0.9.

Experiment [1] can be described thus: TOX21_p53_BLA_p2_viability: Viability Assessment in the Tox21 HCT-116 p53 Agonism Beta-lactamase Assay, Phase 2 (AID 2283591).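 Also: compound exposure lasted 16 h at 37 °C; actives lower the ATP signal meaning cytotoxicity.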 The method in brief: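 HCT-116 p53-bla cells (4000/well) rested 5 h at 37C, then received compounds in DMSO (217-fold dilution) for 16 h at 37C, 5% CO2. After the CCF4 read, CellTiter-Glo was added; ATP luminescence was read after 30 min at room temperature.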

In experiment [2] the target is Cellular tumor antigen p53 (Homo sapiens) (UniProt P04637). The experiment in a line: TOX21_p53_BLA_p2_ratio: Tox21 HCT-116 p53 Agonism Beta-lactamase Assay, Ratio, Phase 2 (AID 2283592). The method in brief: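 Plated HCT116 p53-bla cells (4000/well) received compound after 5 h, then 16 h at 37C/5% CO2. CCF4-AM added, 2 h RT. Ratio of 460 to 530 nm emission taken as the p53 reporter signal.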

Experiment [3] is described as follows: TOX21_p53_BLA_p3_viability: Viability Assessment in the Tox21 HCT-116 p53 Agonism Beta-lactamase Assay, Phase 3 (AID 2283593).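 Also: cells exposed to compound for 16 h before reading.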 In a few lines: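 HCT-116 cells (4000/well) rested 5 h at 37C, then got DMSO compounds by pin tool (217-fold dilution) for 16 h at 37C, 5% CO2. After the bla read, CellTiter-Glo was added and luminescence read at 30 min, room temperature.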

For experiment [4], the target named is Cellular tumor antigen p53 (Homo sapiens) (UniProt P04637). The experiment in a line: TOX21_p53_BLA_p3_ratio: Tox21 HCT-116 p53 Agonism Beta-lactamase Assay, Ratio, Phase 3 (AID 2283596). The method in brief:
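Cells were seeded at 4000/well, rested 5 h at 37C, then dosed with DMSO compound solutions (217-fold dilution) for 16 h. CCF4-AM substrate was loaded for 2 h at room temperature, and the 460/530 nm emission ratio was fitted for gain of signal versus DMSO.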

Experiment [5] is described as follows: TOX21_p53_BLA_p4_viability: Viability Assessment in the Tox21 HCT-116 p53 Agonism Beta-lactamase Assay, Phase 4 (AID 2283597).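 Also: hits lower the luminescence signal meaning cytotoxicity.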 In a few lines:
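Readout: ATP luminescence (CellTiter-Glo), measured 30 min after reagent addition at RT. The reagent followed a 2 h CCF4-AM incubation, and the cells had been exposed to compound for 16 h at 37C.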

Experiment [6] has as its target Cellular tumor antigen p53 (Homo sapiens) (UniProt P04637). Briefly: TOX21_p53_BLA_p5_ratio: Tox21 HCT-116 p53 Agonism Beta-lactamase Assay, Ratio, Phase 5 (AID 2283599). The method in brief: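 HCT-116 cells carrying a p53-inducible beta-lactamase reporter were seeded at 4000 cells/well and dosed after 5 h with compound in DMSO (217-fold dilution). After 16 h at 37C, CCF4-AM substrate was added for 2 h, and the 460/530 nm emission ratio was scored as gain-of-signal versus DMSO.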

Experiment [7] in a line: TOX21_p53_BLA_p5_viability: Viability Assessment in the Tox21 HCT-116 p53 Agonism Beta-lactamase Assay, Phase 5 (AID 2283600). In a few lines: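 Workflow: seed 4000 cells per well, wait 5 h, add compounds (DMSO, 217-fold dilution), incubate 16 h, load CCF4-AM 2 h, add CellTiter-Glo, read luminescence after 30 min.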
In experiment [8] the target is Cellular tumor antigen p53 (Homo sapiens) (UniProt P04637). The experiment in a line: TOX21_p53_BLA_p4_ratio: Tox21 HCT-116 p53 Agonism Beta-lactamase Assay, Ratio, Phase 4 (AID 2283601). The method in brief: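 HCT116 cells carrying an inducible beta-lactamase reporter were plated at 4000 cells/well, rested 5 h, then exposed to compounds in DMSO (217-fold dilution) for 16 h at 37C. CCF4-AM substrate was loaded 2 h at room temperature; 460/530 nm emission ratio scored gain-of-signal versus DMSO.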

Chain of Cellular tumor antigen p53 (Homo sapiens) (P04637 whole entry, looked up): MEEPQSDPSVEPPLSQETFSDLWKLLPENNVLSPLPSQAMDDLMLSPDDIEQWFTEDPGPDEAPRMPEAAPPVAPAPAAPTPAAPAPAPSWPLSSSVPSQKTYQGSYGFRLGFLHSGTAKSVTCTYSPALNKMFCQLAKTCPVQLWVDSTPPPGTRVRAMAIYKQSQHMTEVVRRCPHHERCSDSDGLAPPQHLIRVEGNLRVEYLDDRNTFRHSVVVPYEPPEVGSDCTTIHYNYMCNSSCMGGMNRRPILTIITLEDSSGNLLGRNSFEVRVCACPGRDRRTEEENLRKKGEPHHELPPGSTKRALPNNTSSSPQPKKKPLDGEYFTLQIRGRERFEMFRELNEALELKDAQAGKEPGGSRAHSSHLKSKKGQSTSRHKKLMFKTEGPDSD

Take `O=C(N/N=C/c1ccccc1O)c1ccncc1`: the outcome in experiment [1], in experiment [2], in experiment [3], in experiment [4], in experiment [6] and in experiment [7] was inactive. Moreover, the outcome in experiment [8] was inactive. In experiment [5], the half-maximal activity concentration (AC50) (commonly the concentration at which the activity in the assay is half-maximal) is 8.16 µM (active).

In the case of `CNCC[C@H](Oc1cccc2ccccc12)c1cccs1`, the concentration at half-maximal activity (AC50) is 35.4 µM (active) in experiment [1], 43.5 µM (active) in experiment [2], 35.4 µM (active) in experiment [5] and 43.7 µM (active) in experiment [8]. The call in experiment [3], in experiment [4], in experiment [6] and in experiment [7] was inactive.

Take `CCCCCCCCCCOCC(O)CN` (centres undefined): the half-maximal activity concentration (AC50) in experiment [1] was 36.8 µM (active); in experiment [5], 36.8 µM (active); in experiment [8] it was 42.9 µM (active). Moreover, the result in experiment [2], in experiment [3], in experiment [4], in experiment [6] and in experiment [7] was inactive.

For `CC(C)=CCOc1ccc(/C=C/C(=O)c2ccc(OCC=C(C)C)cc2OCC(=O)O)cc1`, the AC50 was 8 µM (active) in experiment [1]; 6.92 µM (active) in experiment [2]; 14.9 µM (active) in experiment [3]; 13.8 µM (active) in experiment [4]; 7.92 µM (active) in experiment [5]; 9.9 µM (active) in experiment [6]. Also, in experiment [8], the AC50 is 7.21 µM (active). For the same compound, the outcome in experiment [7] was inactive.

As to `CCOC(=O)/C=C(C)/C=C/C=C(C)/C=C/c1c(C)cc(OC)c(C)c1C`, the compound was called inactive in experiment [1], in experiment [2], in experiment [3], in experiment [4], in experiment [5] and in experiment [6]. For the same compound, the outcome in experiment [7] and in experiment [8] was inactive.

`O=C(O)c1cc(=O)c2c3nc4ccccc4oc-3cc(=O)c2[nH]1`: the compound was called inactive in experiment [1], in experiment [2], in experiment [3], in experiment [4], in experiment [5] and in experiment [6]. For the same compound, the result in experiment [7] and in experiment [8] was inactive.

For `Cc1cc(O)c(C(C)(C)C)cc1Sc1cc(C(C)(C)C)c(O)cc1C`, the half-maximal activity concentration (AC50) was 13.2 µM (active) in experiment [1]; 37.9 µM (active) in experiment [2]; 20 µM (active) in experiment [3]; 33.4 µM (active) in experiment [4]; 14.3 µM (active) in experiment [5]; 40.9 µM (active) in experiment [6]. For the same compound, the figures for the half-maximal activity concentration (AC50) in experiment [7] and in experiment [8] were 18.1 µM (active) and 31.5 µM (active), respectively.

For `Cc1cc2c(C(C)C)c(O)c(O)c(C=O)c2c(O)c1-c1c(C)cc2c(C(C)C)c(O)c(O)c(C=O)c2c1O`, the concentration at half-maximal activity (AC50) in experiment [1] is 10 µM (active); in experiment [2], 30.1 µM (active); in experiment [3], 6.89 µM (active); in experiment [4], 29.9 µM (active); in experiment [5], 10 µM (active); in experiment [6] it was 35 µM (active). The half-maximal activity concentration (AC50) in experiment [7] is 10.2 µM (active); in experiment [8], 33.2 µM (active).

On to `O=C(Nc1ncc([N+](=O)[O-])s1)c1cccs1`, for which the compound was classed as inactive in experiment [1], in experiment [4], in experiment [6], in experiment [7] and in experiment [8]. Moreover, the AC50 was 25 µM (active) in experiment [2], 8.44 µM (active) in experiment [3] and 13.4 µM (active) in experiment [5].

For `O=C1C(c2[nH]c3ccccc3c2O)=Nc2ccccc21`, the compound was classed as inactive in experiment [1], in experiment [2], in experiment [3], in experiment [4], in experiment [5] and in experiment [6]. Besides, the outcome in experiment [7] and in experiment [8] was inactive.

As for `Cn1cnc2c(F)c(Nc3ccc(Br)cc3Cl)c(C(=O)NOCCO)cc21`, the compound was called inactive in experiment [1], in experiment [2], in experiment [3], in experiment [4], in experiment [5] and in experiment [6]. The compound was called inactive in experiment [7] and in experiment [8].

As for `C=C1/C(=C\C=C2/CCC[C@]3(C)[C@@H]([C@H](C)CCCC(C)C)CC[C@@H]23)C[C@@H](O)C[C@@H]1O`, the result in experiment [1], in experiment [5], in experiment [6], in experiment [7] and in experiment [8] was inactive. For the same compound, the AC50 in experiment [2] was 20.7 µM (active); in experiment [3], 37.1 µM (active); in experiment [4] it was 40 µM (active).

Take `CC(C)(C)OC(=O)N1C[C@@H](F)C[C@H]1C(=O)O`: the compound was called inactive in experiment [1], in experiment [2], in experiment [3], in experiment [4], in experiment [5] and in experiment [6]. The call in experiment [7] and in experiment [8] was inactive.

With `CCCCCCCCCCn1cc[n+](CCCCCCCCCC)c1C`, the half-maximal activity concentration (AC50) in experiment [1] is 44.2 µM (active); in experiment [2], 18.7 µM (active); in experiment [3] it was 46.1 µM (active); in experiment [4], 20.1 µM (active); in experiment [5], 57.5 µM (active); in experiment [6] it was 74.1 µM (active). For the same compound, the values for the half-maximal activity concentration (AC50) in experiment [7] and in experiment [8] were 75.2 µM (active) and 73.6 µM (active), respectively.

As to `CCCCCCCCCCCCCCC(=O)O`, the call in experiment [1], in experiment [2], in experiment [3], in experiment [4], in experiment [5] and in experiment [6] was inactive. Besides, the call in experiment [7] and in experiment [8] was inactive.

As for `COc1cc2[nH]c(=O)[nH]c(=O)c2cc1OC`, the compound was called inactive in experiment [1], in experiment [2], in experiment [3], in experiment [4], in experiment [5] and in experiment [6]. In addition, the compound was called inactive in experiment [7] and in experiment [8].

For the compound `Nc1ccc(C(=O)Nc2ccccc2N)cc1`, the result in experiment [1], in experiment [3], in experiment [6], in experiment [7] and in experiment [8] was inactive. In addition, the AC50 in experiment [2] was 12.6 µM (active); in experiment [4], 21.1 µM (active); in experiment [5] it was 20.9 µM (active).

In the case of `Cc1c(C(=O)NN2CCCCC2)nn(-c2ccc(Cl)cc2Cl)c1-c1ccc(Cl)cc1`, the half-maximal activity concentration (AC50) in experiment [1] is 28.3 µM (active); in experiment [3], 23 µM (active); in experiment [5] it was 21.4 µM (active); in experiment [6], 37.8 µM (active); in experiment [7], 23 µM (active). In addition, the result in experiment [2], in experiment [4] and in experiment [8] was inactive.
